Experimental data taken from PubChem BioAssay (NCI).
The panel holds about 83,000 compounds, 20% with a hit somewhere; the sample as a whole holds those more often.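 The test compound was applied at a single concentration to cells in 96-well plates for 48 hours, and percent growth was recorded.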 Unmarked numbers belong to inactive results. Activity calls are given as the source filed them. Rule for the calls: active = growth percent below 10; inactive = the rest.

tested on: NCI-H322M lung; assay: NCI-60 one-dose screen, 48 h (100 = growth as untreated, 0 = no growth, -100 = all killed); details: 10 µM unless noted

| Compound | growth [%] |
| --- | --- |
| COc1cc(/C=C/C(=O)c2ccc(Cl)cc2)ccc1Oc1nc(NCCO)nc(N2CCOCC2)n1 | 95.8 |
| O=C(Oc1ccc2ccc(=O)oc2c1)c1ccc(Cl)cc1 | 99 |
| COc1cc(/C=C/C(=O)c2ccccc2)ccc1Oc1nc(NCCO)nc(N2CCOCC2)n1 | 99.3 |

tested on: HOP-62 NSCLC; assay: as above; details: 10 µM unless noted

| Compound | growth |
| --- | --- |
| Clc1ccc2oc3c(NCCCN4CCOCC4)c4ccccc4nc3c2c1 | 43.5% |
| CN(C)c1ccc(/C=C2\Cc3c(F)ccc(Br)c3C2=O)cc1 | 91.5% |
| O=C(N/N=C/c1ccc([N+](=O)[O-])s1)c1[nH]c2ccc(Br)cc2c1-c1ccccc1 | 27.2% |
| CC(O)C(NC(=O)C1CCCN1C(=O)CNC(=O)C1CC(=O)NCC(=O)NC(Cc2c[nH]c3ccccc23)C(=O)NC(Cc2ccc(O)cc2)C(=O)NCC(=O)NC(CO)C(=O)NC(CCC(N)=O)C(=O)NC(Cc2c[nH]c3ccccc23)C(=O)N1)C(=O)NCC(=O)NC(CCC(N)=O)C(=O)NC(CCCNC(=N)N)C(=O)NC(CC(=O)O)C(=O)O (stereo unspecified) | 105% |
| O=C(CN1CCOCC1)NNc1ncnc2ccccc12 | 115% |
| N#Cc1c(-c2ccc(Cl)cc2)nc(SCc2ccccc2)nc1N1CCNCC1 | 78.9% |
| Cn1cc(-c2cc(N)n3nc(-c4cn(C)c5ccc(F)cc45)cc3n2)c2cc(F)ccc21 | 92% |
| CS(=O)(=O)c1ccc(-c2nc3ccccn3c2/C=N/Nc2nc(-c3ccc(Cl)cc3)cs2)cc1 | 109% |
| O=c1/c(=C\c2ccc(-c3ccccc3)o2)sc2nc(-c3ccccc3)nn12 | 92.8% |
| Cc1nc(-c2cc3ccccc3oc2=O)ccc1C(=O)/C=C/c1ccccn1 | 103% |
| Nc1c(C(=O)Nc2ccc(C(F)(F)F)cc2)sc2nc(-c3cnccn3)cc(-c3cccs3)c12 | 68.1% |
| O=C1Nc2cc(Cl)ccc2/C1=C\c1ccc(OCc2ccc(Br)cc2F)cc1 | -21.1% (active) |
| C=CCSc1ccc2c(c1)C(N1CCNCC1)=Nc1ccccc1O2 | 84.7% [8.25 µM] |
| COc1ccc(NC2=CC(=O)C(C)=C(C)C2=O)cc1 | 99.7% |
| CS(=O)(=O)c1ccc(-c2nc3ccccn3c2-c2nc3ccc([N+](=O)[O-])cc3[nH]2)cc1 | 105% |
| CCOC(=O)c1c(Nc2ccccc2)nn2c(-c3ccco3)c(C#N)cnc12 | 95.6% |
| COc1ccc(NC(=O)c2sc3nc(-c4cnccn4)cc(-c4cccs4)c3c2N)cc1 | 84.4% |
| CC(=O)c1ccc(Nc2nc(SC(C)C)nc(-c3ccccc3)c2C#N)cc1 | 92.7% |
| COc1ccc(N/N=C/c2c(-c3ccc(S(C)(=O)=O)cc3)nc3ccccn23)cc1 | 57.4% |

| Compound | growth |
| --- | --- |
| O=C1C2=C(C(=O)c3c(O)cccc31)C(c1ccco1)c1sc(=O)[nH]c1S2 (stereo unspecified) | -72.2% (active) |
| COc1ccc(/C=C2\SC(=Nc3cc(C)on3)NC2=O)cc1 | 96% |
| COc1ccc(-c2nc3ccc(-c4nnc(SCC(=O)Nc5ccc(C(=O)/C=C/c6ccccc6)cc5)o4)cc3[nH]2)cc1OC | 101% |
| O=C(CSc1nnc(-c2ccc3nc(-c4ccc(Cl)cc4)[nH]c3c2)o1)Nc1ccc(C(=O)/C=C/c2ccc(Cl)cc2)cc1 | 97.9% |
| OC1CCN(CCCOc2c3ccccc3nc3c2oc2ccccc23)CC1 | 5.52% (active) |
| Nc1cc(-c2c[nH]c3ccccc23)nc2cc(-c3c[nH]c4ccccc34)nn12 | 95.3% |
| N[C@@H](Cc1cn(-c2c3ccccc3nc3ccccc23)nn1)C(=O)O | 96.6% |
| CCN1CCN(S(=O)(=O)c2oc(-c3ccc(Cl)cc3)nc2C#N)CC1 | 108% |
| OC1CCc2c(-c3ccc4ncnc(N5CCc6cc(F)c(Cl)cc65)c4c3)cncc21 (stereo unspecified) | 63.7% |
| O=C(N/N=C/c1ccc([N+](=O)[O-])o1)c1[nH]c2ccc(Br)cc2c1-c1ccccc1 | 24.2% |
| N#Cc1ccc(C(=O)CSc2nc(Nc3ccc(S(N)(=O)=O)cc3)c3ccccc3n2)cc1 | 99.2% |
| COc1cc(/C=C/C(=O)c2cc(OC)c(OC)c(OC)c2)ccc1Oc1nc(NCCO)nc(N2CCOCC2)n1 | 1.11% (active) |
| NC(=O)c1c(NC(=O)c2ccc(C3CCCCC3)cc2)sc2c1CCC(=O)C2 | 56.4% |
| COc1cc2nc(-c3ccc(C(F)(F)F)cc3)cc(OCCCNCC3CCCO3)c2cc1OC (stereo unspecified) | 53.8% |
| Nc1c(C(=O)c2ccc(Br)cc2)oc2nc(-c3cnccn3)cc(-c3cccs3)c12 | 94% |
| Cc1sc2c(c1C)c(=O)nc1c(-c3nc(-c4ccc(F)cc4)no3)n[nH]n12 | 91.8% |
| COc1cc(/C=C/C(=O)c2ccc(Cl)cc2)ccc1Oc1nc(NCCO)nc(N2CCOCC2)n1 | 92.7% |
| O=C(Oc1ccc2ccc(=O)oc2c1)c1ccc(Cl)cc1 | 108% |
| COc1cc(/C=C/C(=O)c2ccccc2)ccc1Oc1nc(NCCO)nc(N2CCOCC2)n1 | 90.1% |
